This note sets out measurements from ChEMBL document CHEMBL3988442, “University of Dundee, Small-Polar-MMV Screening Library” (2021).

One assay deals with T1, Aspartate--tRNA(Asp/Asn) ligase (Mycobacterium tuberculosis (strain ATCC 25618 / H37Rv)) (UniProt P9WFW3).
T1 sequence (whole entry): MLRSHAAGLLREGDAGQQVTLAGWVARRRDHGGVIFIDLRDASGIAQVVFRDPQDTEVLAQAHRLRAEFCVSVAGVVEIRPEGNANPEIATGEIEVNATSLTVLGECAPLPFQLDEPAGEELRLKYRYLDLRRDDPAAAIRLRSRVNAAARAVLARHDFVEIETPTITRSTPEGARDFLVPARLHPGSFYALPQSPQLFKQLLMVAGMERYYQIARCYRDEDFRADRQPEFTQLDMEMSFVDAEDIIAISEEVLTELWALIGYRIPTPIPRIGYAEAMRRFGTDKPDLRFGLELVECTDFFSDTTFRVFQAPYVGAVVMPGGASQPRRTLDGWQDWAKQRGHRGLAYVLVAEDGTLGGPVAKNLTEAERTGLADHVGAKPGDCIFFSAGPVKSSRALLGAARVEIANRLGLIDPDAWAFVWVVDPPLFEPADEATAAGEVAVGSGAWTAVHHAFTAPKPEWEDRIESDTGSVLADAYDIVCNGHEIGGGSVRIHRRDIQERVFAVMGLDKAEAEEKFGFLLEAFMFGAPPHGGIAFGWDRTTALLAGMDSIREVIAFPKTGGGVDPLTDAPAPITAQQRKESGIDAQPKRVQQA
Description: Assay for Asp RNA synthetase-1 from Mycobacterium tuberculosis. The class given is functional. Also noted: scale not given: direction of the effect not stated beside the values. Conditions: 30 µM.
As for `NC(=O)C1CCN(c2nc3nccc(-c4ccccc4)c3c(=O)[nH]2)CC1`, the Percent Effect is -4.72%.

In the case of `COc1ccc2c(c1)C1(CCN(Cc3ccncc3)CC1)N(C)CC2`, the Percent Effect turned out to be 2.26%.

Take `CCOCC(O)CN1CCN(C(=O)c2ccc(OC)cc2F)CC1` (stereo not drawn): the Percent Effect is -10.1%.

As to `Cc1ccccc1CN1CCCN(C2CCOC2=O)CC1` (stereo not drawn), the Percent Effect is -0.409%.

As to `O=C(O)c1nnn(-c2ccc(OC(F)(F)F)cc2)c1-c1ccncc1`, the Percent Effect stood at 4.91%.

Turning to `O=C(c1ccc2c(c1)COC2)N1CCN(CC2CC2)CC1`, the Percent Effect was -0.514%.

On to `O=C(c1cc2cc(F)ccc2[nH]1)N1CCC(Nc2cccnn2)CC1`, for which the Percent Effect was -0.116%.

`Cc1ccc(-c2cc(N)c(=O)n(CC(=O)NCC3CC3)n2)s1`: the Percent Effect was 4.48%.

Turning to `O=C(CNCCn1cccn1)NCC1(c2ccccc2)CC1`, the Percent Effect stood at 1.09%.

Turning to `Cc1cnn(C2CCCN(C(=O)c3ccc(N(C)C)nn3)C2)c1` (stereo not drawn), the Percent Effect is -1.49%.

On to `NCC1Cn2nnc(-c3cccc(F)c3)c2CO1` (stereo not drawn), for which the Percent Effect is 1.16%.

For `Cc1c(C)n(-c2ccccn2)c2nc3c(c(N)c12)CCCC3`, the Percent Effect is -3.86%.

Regarding `Cc1occc1C(=O)N1CC[C@@H](N2CCOCC2)[C@@H]1Cc1ccccc1`, the Percent Effect came to 7.49%.

As to `CC(NC1CCN(CCS(C)(=O)=O)CC1)c1ccc(Cl)cc1` (stereo not drawn), the Percent Effect worked out at 7.04%.

With `O=C1CC(c2ccsc2)c2sc(C(=O)O)c(-c3ccccc3)c2N1` (stereo not drawn), the Percent Effect stood at 1.95%.

For the molecule `COc1c(CNCc2cccc(CN(C)C)c2)c(C)nn1C`, the Percent Effect was -1.85%.

Regarding `N#Cc1cccc(S(=O)(=O)NC(=O)COC2CCCC2)c1`, the Percent Effect came to 1.85%.

In the case of `O=C(C[C@@H]1COC[C@H]2CN(Cc3ccc(F)cc3)C[C@@H]12)N1CCCCO1`, the Percent Effect was determined as 3.14%.

Take `COc1nccc(N2CCN(Cc3ccc(C)cc3)C(=O)C2)c1C#N`: the Percent Effect was found to be 3.98%.

Consider `O=C(CCc1ccc(=O)[nH]n1)N1CCCC(COc2ccc(F)cc2)C1` (stereo not drawn), for which the Percent Effect is 3.84%.

The target in the next assay is Shiga toxin 2 (Escherichia coli O157:H7) (UniProt P09385+P09386). Description: E. coli 0.157:H7 Shiga Toxin SOP - stx2 screening assay. The class given is functional. Also noted: scale not given: direction of the effect not stated beside the values. Conditions: 30 µM.
For `COCC1c2c(cnn2CC2CC2)CCN1Cc1nccs1` (stereo not drawn), the Percent Effect was -52.1%.

`CN(C)CC1CN(Cc2nnc(-c3ccccc3Cl)o2)CCO1` (stereo not drawn): the Percent Effect was -41.7%.

As for `Cc1cccnc1NC(=O)CSc1ccc2c(c1)OCCO2`, the Percent Effect is -4.11%.

In the case of `CCn1nc(C)c2ccn(CC(=O)NC3CCCC3)c(=O)c21`, the Percent Effect is 12.1%.

For `CC(C)c1n[nH]c(C(=O)Nc2ccncc2)c1Br`, the Percent Effect worked out at 4.1%.

In the case of `Cc1cncc(C(=O)N2CCCC(C(=O)CCc3ccccc3)C2)c1` (stereo not drawn), the Percent Effect was -26.1%.

`Cc1cc(C)n(C2CN(CC(O)c3ccc4c(c3)OCO4)C2)n1` (stereo not drawn): the Percent Effect was found to be 7.61%.

Take `CCc1noc(C(C)N2CCN(c3ccc(C#N)cc3F)CC2)n1` (stereo not drawn): the Percent Effect worked out at 8.4%.

Regarding `CN(C)CC1CN(c2ccc(C#N)cn2)CCO1` (stereo not drawn), the Percent Effect turned out to be 22.4%.

On to `O=C(NCc1cccnc1)C1=NOC2(CCN(S(=O)(=O)C3CC3)C2)C1` (stereo not drawn), for which the Percent Effect was -21.8%.

As to `CS(=O)(=O)NC[C@@H]1OC[C@H]2CN(C(=O)c3ccc[nH]3)CC[C@H]21`, the Percent Effect was 0.898%.

Consider `Cc1nc(CN2CCCC(N(C)CCc3ccncc3)C2)no1` (stereo not drawn), for which the Percent Effect was found to be 22.9%.

Take `CC(=O)Nc1cccc(OCCNC(=O)N(C)Cc2ccco2)c1`: the Percent Effect is -16.7%.

Take `Cc1nn(C)cc1CN(C)Cc1cc2c(cc1OC(F)F)OCO2`: the Percent Effect is -11.3%.

`Cc1ccc(-c2nc(CN3CCc4nn(C)c(=O)cc4C3)no2)cc1`: the Percent Effect was -0.113%.

Take `CCOCCCNC(=O)c1cc(C)nc(N2CCCC2)n1`: the Percent Effect was -10.3%.

For the molecule `COC[C@@H]1CC[C@H]2[C@H](CCN2S(=O)(=O)c2ccc(OC)cc2)O1`, the Percent Effect came to 1.36%.

As to `Cn1cc(C(=O)NCc2cn3c(n2)CN(CC2CCOCC2)CC3)cn1`, the Percent Effect is -14.5%.

Consider `NC(=O)N1CC[C@H](O)[C@@H]1Cc1cccnc1`, for which the Percent Effect is 0.815%.

For `CCn1ccnc1CNCC1CCCN1c1cc(NC)ncn1` (stereo not drawn), the Percent Effect is -12.7%.

With `NC(=O)C1CCN(c2nc3nccc(-c4ccccc4)c3c(=O)[nH]2)CC1`, the Percent Effect is -30.6%.

Turning to `COc1ccc2c(c1)C1(CCN(Cc3ccncc3)CC1)N(C)CC2`, the Percent Effect was -1.38%.

As to `CCOCC(O)CN1CCN(C(=O)c2ccc(OC)cc2F)CC1` (stereo not drawn), the Percent Effect was -5.15%.

Regarding `Cc1ccccc1CN1CCCN(C2CCOC2=O)CC1` (stereo not drawn), the Percent Effect was 15%.

For `O=C(O)c1nnn(-c2ccc(OC(F)(F)F)cc2)c1-c1ccncc1`, the Percent Effect is -8.85%.

Turning to `O=C(c1ccc2c(c1)COC2)N1CCN(CC2CC2)CC1`, the Percent Effect was -1.4%.

With `O=C(c1cc2cc(F)ccc2[nH]1)N1CCC(Nc2cccnn2)CC1`, the Percent Effect was -83.2%.

As for `Cc1ccc(-c2cc(N)c(=O)n(CC(=O)NCC3CC3)n2)s1`, the Percent Effect came to 3.54%.

For `O=C(CNCCn1cccn1)NCC1(c2ccccc2)CC1`, the Percent Effect came to 13.4%.

For the molecule `Cc1cnn(C2CCCN(C(=O)c3ccc(N(C)C)nn3)C2)c1` (stereo not drawn), the Percent Effect is -0.265%.

With `NCC1Cn2nnc(-c3cccc(F)c3)c2CO1` (stereo not drawn), the Percent Effect is -69.1%.

Take `Cc1c(C)n(-c2ccccn2)c2nc3c(c(N)c12)CCCC3`: the Percent Effect is -68.1%.

In the case of `Cc1occc1C(=O)N1CC[C@@H](N2CCOCC2)[C@@H]1Cc1ccccc1`, the Percent Effect worked out at 6.03%.
